This note sets out measurements from PubChem BioAssay (EPA / NIEHS).

Inconclusive results are not listed. Activity calls are given as the source filed them. The calls were made as follows: active = hit-call score of the fitted dose curve at least 0.9, where 1 is the maximum; inconclusive = response in the unintended direction; inactive = score below 0.9.

T1 sequence (P03372 whole entry, looked up, the tested form may be a part): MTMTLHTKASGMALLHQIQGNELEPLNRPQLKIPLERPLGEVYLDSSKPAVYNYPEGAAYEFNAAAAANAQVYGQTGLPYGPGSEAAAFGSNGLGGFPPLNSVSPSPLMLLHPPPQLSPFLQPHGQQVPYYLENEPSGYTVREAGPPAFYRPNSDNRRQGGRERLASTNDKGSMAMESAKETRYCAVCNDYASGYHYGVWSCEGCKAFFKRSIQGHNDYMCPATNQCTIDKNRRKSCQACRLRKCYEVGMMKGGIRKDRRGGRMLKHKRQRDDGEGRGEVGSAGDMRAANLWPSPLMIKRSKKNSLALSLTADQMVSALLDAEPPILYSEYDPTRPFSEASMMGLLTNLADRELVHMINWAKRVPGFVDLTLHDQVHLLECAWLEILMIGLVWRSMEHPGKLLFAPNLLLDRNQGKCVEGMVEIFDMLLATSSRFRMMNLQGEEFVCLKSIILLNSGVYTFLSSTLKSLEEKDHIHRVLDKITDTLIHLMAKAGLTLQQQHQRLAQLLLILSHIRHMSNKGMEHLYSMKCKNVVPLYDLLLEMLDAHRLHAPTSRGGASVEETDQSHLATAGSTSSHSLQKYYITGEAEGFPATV
T1 sequence (Q92731 whole entry, looked up, the tested form may be a part): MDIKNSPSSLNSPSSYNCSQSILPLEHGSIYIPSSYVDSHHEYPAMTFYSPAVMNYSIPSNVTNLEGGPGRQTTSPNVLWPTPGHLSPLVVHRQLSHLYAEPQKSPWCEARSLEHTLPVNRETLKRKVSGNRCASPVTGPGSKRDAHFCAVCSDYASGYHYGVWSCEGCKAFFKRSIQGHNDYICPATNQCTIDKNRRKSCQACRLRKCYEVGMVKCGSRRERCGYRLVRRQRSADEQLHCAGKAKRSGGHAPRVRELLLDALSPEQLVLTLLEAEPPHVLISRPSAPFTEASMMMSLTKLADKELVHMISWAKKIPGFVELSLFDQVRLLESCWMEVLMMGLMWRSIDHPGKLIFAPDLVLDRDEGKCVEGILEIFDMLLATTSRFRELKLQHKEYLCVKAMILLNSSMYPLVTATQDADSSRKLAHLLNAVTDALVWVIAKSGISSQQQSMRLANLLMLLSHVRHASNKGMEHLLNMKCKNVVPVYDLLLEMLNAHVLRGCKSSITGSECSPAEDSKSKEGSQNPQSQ

The first test addresses T1, Estrogen receptor (Homo sapiens) + Estrogen receptor beta (Homo sapiens) (UniProt P03372+Q92731). The experiment in a line: OT_ER_ERaERb_0480: Odyssey Thera (OT) 8-hour HEK293T Protein-Complementation Assay for Estrogen Receptor-alpha/-beta Heterodimer (AID 2283352). In short, it runs like this: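 Human HEK293T cells were treated for 8 hours and receptor heterodimerisation was detected through reconstitution of a fluorescent reporter split between ER-alpha and ER-beta ligand-binding domains. Activity was analysed as gain of signal against DMSO.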
For `CC[C@H](C)C(=O)O[C@H]1C[C@@H](C)C=C2C=C[C@H](C)[C@H](CC[C@@H]3C[C@@H](O)CC(=O)O3)[C@H]21`, the result was inactive. Still for that read-out and setting: next, `CCCCCCCCO`: “inactive”; `COC(=O)CC(=O)OC`: “inactive”. The same measure, in the same setting: in the case of `COc1ccc2sc(C(=O)Nc3nnn[nH]3)c(OC(C)C)c2c1` it was “inactive”; in that of `C=CC(=C)CCC=C(C)C`, “inactive”; in that of `O=C(NS(=O)(=O)/C=C/c1ccccc1)c1ccc(F)cc1Cl`, “inactive”.

On to `COc1cccc(-c2ccc(/C=C\CN3CCCCCC3)cc2Cl)c1`, for which the result was inactive.

In the case of `CC(C)CCO`, the result was inactive.

As for `Cn1c(=O)cc(Oc2ccc(F)cc2F)c2cnc(NCC(C)(C)O)nc21`, the result was inactive.

Turning to `O=c1n(CC2CO2)c(=O)n(CC2CO2)c(=O)n1CC1CO1` (stereo not drawn), the outcome was inactive.

`COC(=O)c1c(Cl)c(Cl)c(C(=O)OC)c(Cl)c1Cl`: the result was inactive. Take `O=P(OC(CCl)CCl)(OC(CCl)CCl)OC(CCl)CCl`: the result was inactive. The same measure, in the same setting: next, `Cn1cnc([N+](=O)[O-])c1Sc1ncnc2nc[nH]c12`: “inactive”; `Cc1ccc(N)cc1O`: “inactive”. In the case of `CC(C)=CCCC(C)=CC=O`, the outcome was inactive. Turning to `CCn1nc(Cc2ccccc2)cc1C1CCN(C[C@H]2C[C@H](N(C)[C@@H](C(=O)O)C(C)C)C[C@@H]2c2cccc(F)c2)CC1`, the result was inactive.

As for `CCC(C)(C)C(=O)O[C@H]1C[C@@H](C)C=C2C=C[C@H](C)[C@H](CC[C@@H]3C[C@@H](O)CC(=O)O3)[C@H]21`, the outcome was inactive. Same read-out and setting: next, `C=CCCCCCCCCC(=O)O`: “inactive”.

The target of a further test is Androgen Receptor/SRC-1 Co-activator, AR (gene 367) (UniProt P10275). The test is described as follows: OT_AR_ARSRC1_0960: Odyssey Thera (OT) 16-hour HEK293T Protein-Complementation Assay for Androgen Receptor/SRC-1 Co-activator (AID 2283353).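 Also: actives raise the signal above DMSO so potency reflects increased AR and SRC-1 complex.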 In short, it runs like this: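 Interaction of AR with SRC-1 was followed by YFP fragment complementation in HEK293T cells after 16 h of dosing. Gain of nuclear-over-cytoplasmic 488 nm fluorescence against DMSO controls defined activity.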
Chain of Androgen Receptor/SRC-1 Co-activator, AR (gene 367) (P10275 whole entry, looked up, the tested form may be a part): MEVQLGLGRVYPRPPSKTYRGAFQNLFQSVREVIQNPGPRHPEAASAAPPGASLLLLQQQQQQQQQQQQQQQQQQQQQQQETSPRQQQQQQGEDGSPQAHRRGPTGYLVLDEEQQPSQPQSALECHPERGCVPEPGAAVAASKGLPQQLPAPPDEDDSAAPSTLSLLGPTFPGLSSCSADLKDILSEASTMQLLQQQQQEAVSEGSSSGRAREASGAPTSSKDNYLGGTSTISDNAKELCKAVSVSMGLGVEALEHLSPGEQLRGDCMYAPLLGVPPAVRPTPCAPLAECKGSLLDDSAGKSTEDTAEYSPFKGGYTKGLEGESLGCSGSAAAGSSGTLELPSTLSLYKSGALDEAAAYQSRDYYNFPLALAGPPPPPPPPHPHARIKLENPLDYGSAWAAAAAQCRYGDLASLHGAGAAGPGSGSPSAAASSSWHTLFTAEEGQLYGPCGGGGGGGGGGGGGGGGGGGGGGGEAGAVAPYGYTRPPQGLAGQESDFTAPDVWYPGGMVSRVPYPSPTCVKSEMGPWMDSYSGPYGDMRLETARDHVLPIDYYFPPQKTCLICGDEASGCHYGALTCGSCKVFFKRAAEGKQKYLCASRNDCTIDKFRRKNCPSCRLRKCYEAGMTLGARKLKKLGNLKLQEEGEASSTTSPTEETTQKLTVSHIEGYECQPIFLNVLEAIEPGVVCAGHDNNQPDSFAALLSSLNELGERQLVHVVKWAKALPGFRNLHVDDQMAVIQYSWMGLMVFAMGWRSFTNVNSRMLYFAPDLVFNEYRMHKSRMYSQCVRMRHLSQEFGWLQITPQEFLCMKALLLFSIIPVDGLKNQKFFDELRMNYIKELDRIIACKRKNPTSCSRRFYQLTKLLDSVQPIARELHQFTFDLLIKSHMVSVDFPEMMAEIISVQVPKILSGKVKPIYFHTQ
For `CC(C)=CCCC(C)CCO` (stereo not drawn), the compound was classed as inactive.

As for `CNS(=O)(=O)c1cc(C(=O)N2CCC(CCN3C4CCC3CC(n3c(C)nc5ccccc53)C4)(c3cccc(F)c3)CC2)c(Cl)cc1F` (stereo not drawn), the AC50 (commonly the midpoint of the concentration-response curve, whichever way the signal moves) was 31.9 µM (active). Consider `Cc1ccc(N)cc1O`, for which the compound was called inactive.

In the next test the target is T1, Estrogen receptor (Homo sapiens) + Estrogen receptor beta (Homo sapiens). The test is described as follows: OT_ER_ERaERb_1440: Odyssey Thera (OT) 24-hour HEK293T Protein-Complementation Assay for Estrogen Receptor-alpha/-beta Homodimer (AID 2283356).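 Also: heteromer of ER alpha and ER beta binding domains; hits raise reporter fluorescence and both agonists and antagonists give an increase.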 In short, it runs like this: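 24 h exposure; HEK293T PCA cells with ERα/ERβ LBD fragments; signal rise in nuclear or whole-cell fluorescence over vehicle.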
Regarding `CC[C@H](C)C(=O)O[C@H]1C[C@@H](C)C=C2C=C[C@H](C)[C@H](CC[C@@H]3C[C@@H](O)CC(=O)O3)[C@H]21`, the outcome was inactive. In the case of `CCCCCCCCO`, the outcome was inactive.

For the compound `COC(=O)CC(=O)OC`, the outcome was inactive. The same measure, in the same setting: in the case of `CC(C)=CCCC(C)CCO` (stereo not drawn) it was “inactive”. Same read-out and setting: next, `COc1ccc2sc(C(=O)Nc3nnn[nH]3)c(OC(C)C)c2c1`: “inactive”; `C=CC(=C)CCC=C(C)C`: “inactive”. Still for that read-out and setting: in the case of `O=C(NS(=O)(=O)/C=C/c1ccccc1)c1ccc(F)cc1Cl` it was “inactive”; in that of `CC[C@H]1CC[C@H](NCc2cc3c(cc2OC)[C@H]2C[C@H]2C(=O)N3C)[C@H](c2ccccc2)N1`, “inactive”. Turning to `O=c1[nH]c2ccc(S(=O)CCN3CCC(Cc4ccc(F)cc4)CC3)cc2o1` (stereo not drawn), the result was inactive.

Take `COc1cccc(-c2ccc(/C=C\CN3CCCCCC3)cc2Cl)c1`: the AC50 was 10.7 µM (active). As for `CC/C(=C\C(=N/O)C(N)=O)C(C)[N+](=O)[O-]` (stereo not drawn), the outcome was inactive. In the case of `CC(C)CCO`, the outcome was inactive. `Cn1c(=O)cc(Oc2ccc(F)cc2F)c2cnc(NCC(C)(C)O)nc21`: the AC50 is 50 µM (active). On to `O=c1n(CC2CO2)c(=O)n(CC2CO2)c(=O)n1CC1CO1` (stereo not drawn), for which the result was inactive. Consider `COC(=O)c1c(Cl)c(Cl)c(C(=O)OC)c(Cl)c1Cl`, for which the AC50 is 50 µM (active). For `O=P(OC(CCl)CCl)(OC(CCl)CCl)OC(CCl)CCl`, the result was inactive. Consider `Cn1cnc([N+](=O)[O-])c1Sc1ncnc2nc[nH]c12`, for which the outcome was inactive. `Cc1ccc(N)cc1O`: the outcome was inactive. Same read-out and setting: next, `CC(C)=CCCC(C)=CC=O`: “inactive”. Same read-out and setting: next, `CCn1nc(Cc2ccccc2)cc1C1CCN(C[C@H]2C[C@H](N(C)[C@@H](C(=O)O)C(C)C)C[C@@H]2c2cccc(F)c2)CC1`: “inactive”; `CCC(C)(C)C(=O)O[C@H]1C[C@@H](C)C=C2C=C[C@H](C)[C@H](CC[C@@H]3C[C@@H](O)CC(=O)O3)[C@H]21`: “inactive”. On the same count and under the same terms, next, `C=CCCCCCCCCC(=O)O`: “inactive”.
